Source: PubChem BioAssay (NCATS)
Results filed as inconclusive are left out. Calls of active or inactive are those of the source. Unless noted, calls come from the whole dose curve; as a rule, active = well fitted curve in the direction sought with a large enough effect; inconclusive = small, poorly fitted or top-dose-only effect, or another doubt; inactive = no such curve, though single readings can be large; an effect the other way counts as inactive or inconclusive.

Tests used:
NIH3T3 = test: qHTS assay to identify novel small-molecules to repurpose for Merkel cell carcinoma treatment (AID 1296009); settings: MCC and control cell lines, CellTiter-Glo viability, 72 h; at 44.8 µM (top of the series) unless noted; note: nearly all actives have a fitted effect of over 60% in size; note: potency is the fitted concentration of half-maximal effect
Procedure, shortened: (§1)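 Luminescence from CellTiter-Glo, read 10 min after addition at room temperature, reported viability following a 72 hr, 37 degree celsius treatment with NPC or MIPE compounds in titration; values normalized to plate controls.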

UISO = test: as above; settings: MCC and control cell lines, CellTiter-Glo viability, 72 h; series mostly up to 46 µM
Procedure, shortened: as §1

WaGa = test: as above; settings: MCC and control cell lines, CellTiter-Glo viability, 72 h; series mostly up to 46 µM
Procedure, shortened: as §1

C33A = test: Primary qHTS to identify gynecologic anti-cancer compounds using libraries of approved drugs and bioactive compounds (AID 1345084); settings: Gynecologic cancer cell panel viability, ATPlite luminescence, 48 h; series mostly up to 57.5 µM; note: % is set by controls: 0 for no effect and ±100 for the full control effect; nearly all actives have a fitted effect of over 55% in size
Procedure, shortened: (§2)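 Cytotoxicity screen measuring ATP content by luciferase luminescence. Each compound is applied at five concentrations for 48 h at 37 C with 5% CO2.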

CASKI = test: as above; settings: Gynecologic cancer cell panel viability, ATPlite luminescence, 48 h; series mostly up to 57.5 µM
Procedure, shortened: as §2

Es-2 = test: as above; settings: Gynecologic cancer cell panel viability, ATPlite luminescence, 48 h; series mostly up to 57.5 µM
Procedure, shortened: as §2

HeLa = test: as above; settings: Gynecologic cancer cell panel viability, ATPlite luminescence, 48 h; series mostly up to 57.5 µM
Procedure, shortened: as §2

Hek293T = test: as above; settings: Gynecologic cancer cell panel viability, ATPlite luminescence, 48 h, control line for the selectivity index; series mostly up to 57.5 µM
Procedure, shortened: as §2

JEG-3 = test: as above; settings: Gynecologic cancer cell panel viability, ATPlite luminescence, 48 h; series mostly up to 57.5 µM
Procedure, shortened: as §2

OV90 = test: as above; settings: Gynecologic cancer cell panel viability, ATPlite luminescence, 48 h; series mostly up to 57.5 µM
Procedure, shortened: as §2

PA-1 = test: as above; settings: Gynecologic cancer cell panel viability, ATPlite luminescence, 48 h; series mostly up to 57.5 µM
Procedure, shortened: as §2

Tov-21-G = test: as above; settings: Gynecologic cancer cell panel viability, ATPlite luminescence, 48 h; series mostly up to 57.5 µM
Procedure, shortened: as §2

Tov112D = test: as above; settings: Gynecologic cancer cell panel viability, ATPlite luminescence, 48 h; series mostly up to 57.5 µM
Procedure, shortened: as §2

SKOV3 = test: as above; settings: Gynecologic cancer cell panel viability, ATPlite luminescence, 48 h; series mostly up to 57.5 µM
Procedure, shortened: as §2

[1] = Drug repurposing screens with cells derived from glioblastoma tumor samples (AID 1345199); settings: GBM patient neurospheres viability, ATP luminescence, 48 h; note: nearly all actives have a fitted effect of over 40% in size; note: potency is the fitted concentration of half-maximal effect; for activity, negative = cell killing: % is set by controls: 0 for no effect and ±100 for the full control effect
Procedure, shortened: (§3)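 Primary testing used CD133+ neurospheres from four GBM patients, seven concentrations, 48 h exposure and ATP-based viability; confirmation added three slower-growing patient lines.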

astro = test: as above; settings: viability, ATP luminescence, 48 h; series mostly up to 45.9 µM
Procedure, shortened: as §3

[2] = target: Nuclear receptor subfamily 1 group I member 2 (Rattus norvegicus) (UniProt Q9R1A7); test: qHTS assay for small molecule activators of the rat pregnane X receptor (rPXR) signaling pathway (AID 651751; call rule not given here; note: 0% is about no effect); settings: rPXR reporter cells, luciferase (One-Glo), 24 h
CAOV3 = test: Primary qHTS to identify gynecologic anti-cancer compounds using libraries of approved drugs and bioactive compounds (AID 1345084); settings: Gynecologic cancer cell panel viability, ATPlite luminescence, 48 h; series mostly up to 57.5 µM; note: % is set by controls: 0 for no effect and ±100 for the full control effect; nearly all actives have a fitted effect of over 55% in size
Procedure, shortened: as §2

[3] = qHTS assay to identify inhibitors of the type 1 interferon - major histocompatibility complex class I in skeletal muscle: Counter screen cell viability and HiBit confirmation (AID 1347412); settings: iHSKM muscle cells + IFN-b, HiBiT or CellTiter-Glo, 24 h; Potency: HiBiT; Viability, at 45.9 µM (top of the series); note: % is set by controls: 0 for no effect and ±100 for the full control effect; nearly all actives have a fitted effect of over 60% in size
Procedure, shortened: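 Myoblasts (C25cl48, HLA-B HiBiT) seeded in medium without dexamethasone, IFN-b 4 ng/ml added except unstimulated columns; 1 hr later compounds pinned (12-pt 1:3, top 46 uM final). Incubated 24 hrs, lysed 10 min, luminescence measured.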

[4] = at 45.9 µM (top of the series), tumour line B
[5] = at 45.9 µM (top of the series), tumour line D
[6] = at 46.1 µM (top of the series), tumour line C

Chain of Nuclear receptor subfamily 1 group I member 2 (Rattus norvegicus) (Q9R1A7 whole entry, looked up): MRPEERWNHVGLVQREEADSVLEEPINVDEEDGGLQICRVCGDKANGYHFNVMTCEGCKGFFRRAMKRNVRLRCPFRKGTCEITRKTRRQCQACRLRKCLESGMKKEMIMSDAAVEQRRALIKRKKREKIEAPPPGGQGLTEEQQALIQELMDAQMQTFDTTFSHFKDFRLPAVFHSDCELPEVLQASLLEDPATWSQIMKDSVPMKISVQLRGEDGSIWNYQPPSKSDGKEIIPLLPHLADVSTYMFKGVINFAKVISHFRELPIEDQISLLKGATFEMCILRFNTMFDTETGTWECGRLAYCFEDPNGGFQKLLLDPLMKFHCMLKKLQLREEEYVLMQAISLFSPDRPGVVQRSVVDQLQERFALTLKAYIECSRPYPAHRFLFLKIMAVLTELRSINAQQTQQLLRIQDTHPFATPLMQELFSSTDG

N#CSCC(=O)O
inactive: outcome (NIH3T3) | Potency (UISO) | Potency (WaGa) | Potency (C33A) | Potency (CASKI) | Potency (Es-2) | Potency (HeLa) | Potency (Hek293T) | Potency (JEG-3) | Potency (OV90) | Potency (PA-1) | Potency (Tov-21-G) | Potency (Tov112D)

CC(=O)OCC(=O)[C@@]1(O)[C@H](OC(C)=O)C[C@H]2[C@@H]3CCC4=CC(=O)C=C[C@]4(C)[C@@]3(F)[C@@H](O)C[C@@]21C
inactive: outcome (NIH3T3) | Potency (UISO) | Potency (WaGa) | Potency (C33A) | Potency (CASKI) | Potency (Es-2) | Potency (HeLa) | Potency (Hek293T) | Potency (JEG-3) | Potency (OV90) | Potency (PA-1) | Potency (SKOV3) | Potency (Tov-21-G) | Potency (Tov112D) | activity, negative = cell killing [1, 4] -11.4% | activity, negative = cell killing [1, 5] -13% | activity, negative = cell killing ([1]; at 46 µM (top of the series), tumour line A) -9.78% | activity, negative = cell killing [1, 6] -2.85% | Potency (astro)

OCCOCCN1CCN(C(c2ccccc2)c2ccc(Cl)cc2)CC1 (stereo unspecified)
inactive: outcome (NIH3T3) | Potency (UISO) | Potency (C33A) | Potency (CASKI) | Potency (Es-2) | Potency (HeLa) | Potency (Hek293T) | Potency (JEG-3) | Potency (PA-1) | Potency (SKOV3) | Potency (Tov-21-G) | Potency (Tov112D) | Potency (astro) | max response [2] -2.98%

CC(=O)N1CCN(c2ccc(O)cc2)CC1
inactive: outcome (NIH3T3) | Potency (C33A) | Potency (CAOV3) | Potency (CASKI) | Potency (Es-2) | Potency (HeLa) | Potency (Hek293T) | Potency (JEG-3) | Potency (OV90) | Potency (PA-1) | Potency (SKOV3) | Potency (Tov-21-G) | Potency (Tov112D)
active: Potency (WaGa) 23.7 µM

CC(C)=CCC/C(C)=C/CC/C(C)=C/CCC(=O)OC/C=C(\C)CCC=C(C)C
active: Potency ([1]; tumour line A) 35.5 µM
inactive: outcome (NIH3T3) | Potency (UISO) | Potency (WaGa) | Potency (C33A) | Potency (CASKI) | Potency (Es-2) | Potency (HeLa) | Potency (Hek293T) | Potency (JEG-3) | Potency (OV90) | Potency (PA-1) | Potency (SKOV3) | Potency (Tov-21-G) | Potency (Tov112D) | activity, negative = cell killing [1, 4] -1.59% | activity, negative = cell killing [1, 5] -0.887% | activity, negative = cell killing [1, 6] -6.49% | Potency (astro)

CN1CCC(=C2c3ccccc3CCc3cccnc32)CC1
inactive: outcome (NIH3T3) | Potency (UISO) | Potency (WaGa) | Potency (C33A) | Potency (CASKI) | Potency (Es-2) | Potency (HeLa) | Potency (Hek293T) | Potency (JEG-3) | Potency (OV90) | Potency (PA-1) | Potency (SKOV3) | Potency (Tov112D) | Potency (astro)

Cc1nc([N+](=O)[O-])cn1-c1ccc([N+](=O)[O-])cc1
inactive: outcome (NIH3T3) | Potency (UISO) | Potency (WaGa) | Potency (C33A) | Potency (CASKI) | Potency (Es-2) | Potency (HeLa) | Potency (Hek293T) | Potency (JEG-3) | Potency (OV90) | Potency (PA-1) | Potency (Tov-21-G) | Potency (Tov112D) | Potency (astro)

CCOC(=O)O[C@]1(C(=O)OCCl)CC[C@H]2[C@@H]3CCC4=CC(=O)C=C[C@]4(C)[C@H]3[C@@H](O)C[C@@]21C
inactive: outcome (NIH3T3) | Potency (UISO) | Potency (WaGa) | Potency (C33A) | Potency (CASKI) | Potency (Es-2) | Potency (HeLa) | Potency (Hek293T) | Potency (JEG-3) | Potency (OV90) | Potency (PA-1) | Potency (Tov-21-G) | Potency (Tov112D) | Potency [3]
